Assay outcomes deposited in PubChem BioAssay by National Center for Advancing Translational Sciences (NCATS).
D1 antagonist: human D1 dopamine receptor antagonism. P21728. HEK293 TREx D1 cells, calcium flux, dopamine EC80; active compounds read low. activity change, negative = inhibition, % at 10 µM. actives 3.2% (n = 360,000); in the data active = activity change below about -30%
Target sequence (P21728 whole entry, looked up): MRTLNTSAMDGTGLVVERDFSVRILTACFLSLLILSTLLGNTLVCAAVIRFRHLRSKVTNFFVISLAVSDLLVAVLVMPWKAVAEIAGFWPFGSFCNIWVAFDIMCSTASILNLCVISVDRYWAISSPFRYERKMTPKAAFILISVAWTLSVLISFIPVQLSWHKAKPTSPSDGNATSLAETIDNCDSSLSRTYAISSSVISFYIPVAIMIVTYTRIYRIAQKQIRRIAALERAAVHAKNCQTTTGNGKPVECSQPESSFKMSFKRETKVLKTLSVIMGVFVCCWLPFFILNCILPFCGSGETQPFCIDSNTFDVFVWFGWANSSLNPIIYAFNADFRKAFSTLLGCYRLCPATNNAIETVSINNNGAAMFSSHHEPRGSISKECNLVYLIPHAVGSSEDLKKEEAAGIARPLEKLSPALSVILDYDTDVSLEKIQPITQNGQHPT
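Tetracycline-induced HEK293 Trex D1 cells, force-coupled to calcium, dye-loaded; compounds added and read 180 s, then EC80 dopamine added and calcium flux tracked kinetically another 180 s.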
Glioma ERSR ind: induces the endoplasmic reticulum stress response in human glioma cells; U87-MG GRP78 promoter luciferase reporter, 16 h; Potency, µM, actives largely listed as activators; actives 0.02% (n = 420,000); AID 602332; active = well fitted activation curve with a large enough effect; note: series mostly up to about 76 µM; nearly all actives have a fitted effect of over 35% in size
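Stably transfected U87-MG glioma cells carrying a GRP78-based luciferase sensor; 16 h compound incubation. Luminescence end-point read 10 min after Bright-Glo addition at room temperature.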
D1 ag: agonists of human D1 dopamine receptor. P21728. HEK293 T-REx D1 cells, calcium flux, agonist mode. activation, % at 2 µM. actives 1% (n = 360,000). AID 504660
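Inducible HEK293 T-REx D1 cells, force-coupled to calcium signalling, were plated at 4000 cells/well with tetracycline and held overnight at 30 C. After no-wash calcium dye loading, compound-evoked calcium rise over 180 s flagged agonists.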
TRHR ag: TRH receptor (human) agonism; P34981; TRHR cells, calcium flux fluo-8, FDSS agonist mode; actives 0.18% (n = 360,000); activation, % at 2 µM
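Fluo-8-loaded TRHR cells; 10 s baseline, compound added, kinetic Ca2+ fluorescence read 1/s, agonist mode.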
D1 potentiator: enhances dopamine response at the human D1 receptor | P21728 | HEK293 TREx D1 cells, calcium flux, dopamine EC20 potentiation | potentiation, % at 10 µM | actives 0.036% (n = 360,000); in the data active = potentiation above about 30%
TRHR PAM: TRH receptor (human) allosteric enhancement | P34981 | TRHR cells, fluo-8 calcium fluorescence, EC20 TRH enhancement | enhancement, % at 2 µM | actives 0.66% (n = 360,000) | AID 493056; in the data active = enhancement above about 30%
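Enhancer read-out: after compound pinning and an initial kinetic agonist-mode read, an EC20 of TRH (10 nM final) was injected and fluo-8 calcium signal (Ex 480/Em 530) followed at 1 s/cycle for 100 cycles in TRHR-expressing cells.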
Numbers stand for hits; – = inactive; ? = inconclusive; · = no result given. Most compounds without a hit are left out; they make up all but 4% or so of the library. Cut-off read from the data, not from the text of the source, unless noted: active = activation above about 30%; inactive = the rest.

SMILES	D1 antagonist	Glioma ERSR ind	D1 ag	TRHR ag	D1 potentiator	TRHR PAM
Cc1cccc(Nc2ncnc3c2cnn3Cc2ccccc2)c1	–	–	–	–	–	–
CCCCN(CC)C(=O)Cn1nc(Cc2ccncc2)c2ccccc2c1=O	–	–	–	–	–	–
CCOc1ccccc1C(=O)Nc1ccc(C(=O)c2ccccc2)cc1	–	–	–	–	–	–
COc1ccc(S(=O)(=O)c2nnn(-c3ccc(C)c(Cl)c3)c2C)cc1	–	–	31	–	–	–
Cc1cc2c(cc1S(=O)(=O)N(CCN(C)C)Cc1ccccc1)OCC(=O)N2	–	–	–	–	–	–
O=C(NCc1ccco1)C1CCN(C(=O)c2ccc([N+](=O)[O-])cc2)CC1	-44.7	–	–	–	–	–
CCCC(C(=O)Nc1ccncc1)c1ccccc1 (stereo unspecified)	-40	–	–	–	–	–
CCC(C)Nc1nc2c(C)cccn2c(=O)c1C=Nc1ccc(OC)cc1 (stereo unspecified)	–	–	–	–	–	–
COc1ccccc1C(=O)N[C@@H]1c2ccccc2C2(CCN(Cc3c(O)cccc3OC)CC2)[C@H]1O	·	–	·	·	·	·
COc1ccc(NC(=O)CSc2ncccc2C(=O)OC(C)C)cc1OC	-37	–	–	–	–	–
O=C(NN=C1CCCCCC1)c1c[nH]c2ccccc12	-45.6	–	–	–	–	–
CC(C(=O)NC1CCCC1)N(C(=O)c1snc(C(N)=O)c1N)c1ccc2c(c1)OCCO2 (stereo unspecified)	–	–	–	–	–	–
Fc1ccc(NC(=S)NC2CCN(Cc3ccccc3)CC2)cc1	–	–	–	–	–	–
O=C(NNC(=O)c1ccccc1O)c1ccc(Cl)c(S(=O)(=O)N2CCc3ccccc32)c1	-33	–	–	–	–	–
O=C(CCCO)CCCCCCCCC[C@H]1N[C@H](CO)[C@@H](O)[C@@H]1O	-45	–	–	–	–	–
S=c1[nH]nc(-c2ccncc2)n1/N=C/c1cn(-c2ccccc2)nc1-c1ccccc1	–	–	–	–	–	30
CNC(=S)NNC(=O)c1cc(C(C)(C)C)nn1Cc1ccc(F)cc1	–	–	–	–	–	–
CCN(C(=O)COC(=O)CCOc1cc(C)ccc1C)c1c(N)n(Cc2ccccc2)c(=O)[nH]c1=O	·	–	·	·	·	·
CCNc1c2c3c(cccc3n(C)c1=O)C(=O)c1ccccc1-2	–	–	373.1	151.1	–	–
CCOc1ccc(NC(=O)NC23CC4CC(CC(C4)C2)C3)cc1	-31	–	–	–	–	–
O=C(NC1CCN(Cc2ccccc2)CC1)C1CCCN(S(=O)(=O)c2cccc3nonc23)C1 (stereo unspecified)	–	–	–	–	–	36
CC(=O)N(/N=C1\Sc2ccccc2C1=O)c1ccccc1C	–	–	–	–	–	–
O=C(COc1ccc(Br)cc1)NCCN1CCCC1	–	–	–	–	–	30
COC(=O)c1ccc(NC(=O)c2c(NCc3cccc(F)c3)sc3c2CCCC3)cc1	–	–	–	–	–	–
O=C1Nc2ccccc2/C1=C/c1ccc([N+](=O)[O-])cc1	–	–	–	–	–	–
SMILES	D1 antagonist	Glioma ERSR ind	D1 ag	TRHR ag	D1 potentiator	TRHR PAM
CC1=C(C(=O)OC(C)(C)C)C(c2cccs2)NC(=O)N1 (stereo unspecified)	–	–	–	–	–	–
CC1CCN(c2ccc(S(=O)(=O)N3CCC(C)CC3)cc2N)CC1	–	–	–	–	–	–
Cc1ccc(CONC(=O)c2ccc(Cl)cc2)cc1	–	–	–	–	–	–
COC(=O)c1ccc(NC(=O)Nc2ccc(F)cc2)cc1	-36	–	–	–	–	–
C(/Oc1ccccc1)=C1\Nn2c(nnc2-c2cc(-c3ccccc3)n[nH]2)S1	·	–	·	·	·	·
O=C(C(=O)N1CCN(c2ccccc2)CC1)c1c[nH]c2ccccc12	–	–	–	–	–	–
CCC(CC)C(=O)N(C)c1c(C)nc2c(OCc3ccc(C(F)(F)F)cc3)cccn12	·	–	·	·	·	·
COc1ccc(C(OCC(O)CNCCc2ccccc2)c2ccc(OC)cc2)cc1 (stereo unspecified)	-30	–	96	–	–	–
N#C/C(=C/c1ccc(N2CCCCCC2)o1)c1cccc(F)c1	–	?	–	–	–	–
O=C(COC(=O)C1(c2ccccc2)CC1)NNC(=O)c1ccccc1	–	–	–	–	–	–
CC(=O)NC1(C(F)(F)F)C(=O)Nc2c1c(=O)[nH]c(=O)n2CCc1ccccc1 (stereo unspecified)	–	–	–	–	–	–
CCN(CC(=O)NCc1ccc(F)cc1)C(=O)/C=C/c1ccco1	–	–	–	–	–	–
COCOCCn1cc(CN2CCS(=O)(=O)N(Cc3ccc(-c4ccc(OC)cc4)cc3)C(C)C2=O)nn1 (stereo unspecified)	·	–	·	·	·	·
COc1ccc(Cl)c(NC(=O)NCCN2CCN(c3ccccc3)CC2)c1	-65.1	–	–	–	–	–
CCOc1ccc(-c2cc(CCCC(=O)NCCc3ccc(OCC)c(OCC)c3)no2)cc1	-33	–	–	–	–	–
COc1ccccc1N1CCN(C(=O)CSc2nc(C)c(C)c(=O)[nH]2)CC1	-30.2	–	–	–	–	–
O=C(Nc1ccc(F)c(Cl)c1)Nc1nnc([C@@H]2O[C@H](CO)[C@@H](O)[C@H]2O)s1	·	–	·	·	·	·
NC(=O)COc1ccc(=O)n(-c2ccccc2)n1	-42	–	–	–	·	–
CCOC(=O)Nc1sc(C)nc1-c1ccccc1	-49	–	–	–	–	–
Cc1nn(C)c(C)c1S(=O)(=O)N(CC(=O)Nc1nccs1)c1ccc(C(C)C)cc1	–	?	–	–	–	–
Cc1cccc(C(=O)OCC(=O)N2CCCC2=O)c1O	–	–	–	–	·	–
CCCN1CC=C2C(C#N)=C(N)C(C#N)(C#N)C(c3cccc(OC)c3OC)C2C1 (stereo unspecified)	–	–	34.3	–	–	–
O=C(NCc1nnnn1-c1ccc(F)cc1)C1CC(=O)N(c2ccc(F)cc2)C1 (stereo unspecified)	-30	–	–	–	–	–
CCn1c(CNc2ccc(F)cc2)nnc1SCC(=O)N1CCCc2ccccc21	-31	–	–	–	–	–
CC(C)(c1ccccc1)c1ccc(OCC(O)CN2CCCC2)cc1 (stereo unspecified)	–	–	–	–	–	–
